About 83,000 compounds went through this panel and 20% of them were active in at least one assay; those are over-represented in the sample as a whole.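 Activity criterion: percent growth below 10, measured after cells in 96-well plates were exposed to a single compound concentration for 48 hours.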 The source made the active and inactive calls.

The assay deals with BT-549 breast. The assay is described as follows: NCI-60 one-dose screen, 48 h (100 = growth as untreated, 0 = no growth, -100 = all killed). To be noted: 10 µM unless noted.
Regarding `Cc1ccc(C)c(-c2csc(Nc3ccc(C)c(C)c3)n2)c1`, the growth is 64.6% (inactive).

On to `COc1ccc(-c2nnc(COc3ccc(C(=O)/C=C/c4ccco4)cc3)o2)cc1`, for which the growth was 79.2% (inactive).

Consider `O=C1/C=C/[C@@H](O)[C@@H]2C[C@@H](O)C[C@H]2/C=C/CCCCO1`, for which the growth was 45.3% (inactive).

Consider `COc1ccc(CCN2C(=O)CCSC2=S)cc1`, for which the growth is 96.3% (inactive).

With `COc1ccc(/C=C/C(=O)c2ccc3cc(OC)c(OC)cc3c2)cc1OC`, the growth is 33.9% (inactive).

`CC(C)c1ccc(S(=O)(=O)NC(=O)NC2CCCC2)cc1`: the growth was 100% (inactive).

For `CCN1CCN(c2cc(C)c3cc(NC(=O)c4ccc(OC)c(OC)c4)ccc3n2)CC1`, the growth was 42.3% (inactive).

Turning to `CCOC(=O)c1c2c(c(C)n1Cc1ccc(OC)cc1)-c1oncc1CC2`, the growth was 104% (inactive).

For `COC(=O)/C(=C\c1c(C)[nH]c2ccccc12)S(=O)(=O)c1ccccc1`, the growth is 29.8% (inactive).

For `O=C(NCCCN1CCC(N2CCCCC2)CC1)C1=Cc2cc(Br)ccc2OC1`, the growth is 90% (inactive).

Turning to `O=C(Nc1ccc(-c2nc3cc4ccccc4cc3[nH]2)cc1)c1cccc(Br)c1`, the growth is 47.9% (inactive).

As to `Nc1nc(-c2cnccn2)nn1-c1nc2ccccc2s1`, the growth is 104% (inactive).

For the compound `CCCCN1CCN(c2ccc3nc(-c4ccc5nc(-c6ccc(C(F)(F)F)cc6)[nH]c5c4)[nH]c3c2)CC1`, the growth was -53.2% (active).

For `O=C(Nc1ccc(N2CCNCC2)cn1)c1[nH]ncc1Nc1ncnc2sccc12`, the growth is 93.4% (inactive).

Regarding `CCOC(=O)CSc1c(-c2ccccc2)c2cc(Cl)ccc2[nH]c1=O`, the growth was 103% (inactive).

Values taken from PubChem BioAssay (NCI).
